{
  "source": "PubChem BioAssay (NCATS)",
  "note": "Records with an inconclusive call do not appear. Entries that show only a call come without a potency. The source made the active and inactive calls. The call rests on the fitted dose curve; in most records, active means well fitted cell-killing curve with a large enough effect; inconclusive means small, poorly fitted or top-dose-only effect, or effect the other way; inactive means no such curve, though single readings can be large or run the other way. Potency means the concentration at half of the fitted maximal effect.",
  "data": [
    {"assay": "Quantitative High-Throughput drug screen in 47 multiple myeloma cell lines against the NCATS MIPE library collection: KMS28BM_JCRB cell viability assay (AID 1919874); further: nearly all actives have a fitted effect of over 35% in size", "conditions": "CellTiter-Glo ATP, 48 h; series mostly up to 45.8 µM", "method_in_brief": "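ATP-based luminescence (CellTiter-Glo, 5 min RT incubation) quantified surviving cells following two days' treatment with MIPE 4.0 agents at 37 °C, 5% CO2.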", "values": [
      {"compound": "O=C(c1ccc(F)cc1)N1CCC[C@H](c2nc(-c3ccc(F)cc3)no2)C1", "Potency": "inactive"},
      {"compound": "CN(C)CC(=O)N1CCC(c2ccc(NC(=O)c3ncc(C#N)[nH]3)c(C3=CCCCC3)c2)CC1", "Potency": "26.4 µM (active)"},
      {"compound": "Cc1ccccc1C(=O)Nc1ccc(C(=O)N2CCCC(O)c3cc(Cl)ccc32)c(C)c1", "note": "(stereo unspecified)", "Potency": "inactive"},
      {"compound": "Oc1cc2c(cc1O)C1c3ccc(O)c(O)c3OCC1(O)C2", "note": "(stereo unspecified)", "Potency": "inactive"},
      {"compound": "NC(=O)Nc1sc(-c2ccc(F)cc2)cc1C(N)=O", "Potency": "4.69 µM (active)"},
      {"compound": "NC(=O)c1cccc(-c2cccc(OC(=O)NC3CCCCC3)c2)c1", "Potency": "inactive"}
    ]}
  ]
}
